Measurements from the supplement of paper PMC4188521.

compound: CCc1cnn2c(NCc3ccc[n+]([O-])c3)cc(N3CCCC[C@H]3CCO)nc12 [dinaciclib]; assay: cell viability remaining relative to DMSO control; higher = less cytotoxic (more viable cells); settings: 100 nM; 24 h
Method: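 Solid tumor cell lines were treated with dinaciclib (100 nM) for 24 hr. Viability was measured by CellTiter-Glo ATP luminescence and expressed as % of DMSO-treated control wells (mean of 2-6 plates, triplicate wells per plate).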

Target	cell viability remaining [%]
TOV21G	66.7
SNU1	50.8
SKMES1	53.9
A2058	18.4
HEC251	91.8
H520	30.8
H526	16.7
SNGM	98.3
SKMEL28	56.2
SKCO1	89.8
H23	41.9
H522	80.6
MDAMB175VII	36
SCC4	66.5
U87MG	63
SKBR3	51.1
COLO792	8.9
H226	56.1
RPMI7951	45.3
VCAP	37.8

Target	cell viability remaining [%]
DU4475	72.3
COLO704	78.2
CCFSTTG1	70.6
22RV1	50.2
FADU	31.8
HUTU80	27.1
MDAMB231	57.6
H1792	60.9
BT483	83.9
CALU6	58.4
D283MED	43
JIMT1	66.2
MDAMB453	65.4
COLO679	68.6
OE33	51.6
HS600T	93.8
MIAPACA2	41.2
DETROIT562	34.6
EFE184	93.1
G361	4.9
